The test system of assay [1] is Wnt5a (protein binding on small-molecule microarray). Put plainly: small molecules binding Wnt5a protein – biophysical, small-molecule microarray, 635/667 nm fluorescence, primary screen (AID 1142).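 Also: fluorescence read at 667 nm with signal to noise per printed feature.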 To be noted: 635 nm fluorescence, higher = more signal.
A short description of assay [2]: ATP-based viability of Huh7 replicon cells – cell-based, CellTiter-Glo luminescence, basal, 48 h, cytotoxicity control for HCV replication inhibitor project, primary screen (AID 1143).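 Also: Huh7 hepatoma cells carrying a hepatitis C replication reporter with no stimulus; test concentration not given here.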 As to conditions: higher = more signal, called active from +8 up or from −8 down. For orientation: A replicon is a self-replicating genome or part of one, used to study replication in cells.

Assay [3] can be described thus: basal CRE-LacZ reporter activity in PC12 – cell-based, unstimulated, primary screen (AID 1145). As to conditions: no forskolin, luminescence, 4.5 h, higher = more signal, called active from +8 up or from −8 down.
Assay [4] is described as follows: forskolin-driven CRE-LacZ activity in PC12 – cell-based, CRE-LacZ reporter, forskolin-stimulated, primary screen (AID 1146).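 Also: PC12 cells with 6xCRE LacZ reporter stimulated by forskolin 10 µM; beta-galactosidase reporter signal reflecting CREB driven transcription.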 To be noted: luminescence, 4.5 h, higher = more signal, called active from +8 up or from −8 down.
Assay [5] has as its target Streptavidin (Streptomyces avidinii) (UniProt P22629). Put plainly: compounds binding control protein streptavidin – biophysical, small-molecule microarray, 635/667 nm fluorescence, artefact control for SMM compound annotation, primary screen (AID 1147).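 Also: signal reflects streptavidin binding to arrayed compounds as a control protein.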 To be noted: higher = more signal.
Assay [6] is described as follows: probe aInhba binding on compound microarray – biochemical, small-molecule microarray, 635/667 nm fluorescence, primary screen (AID 1148).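 Also: score merges 667nm spot fluorescence with signal-to-noise for antibody binding to printed compounds.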 To be noted: higher = more signal.
The target of assay [7] is Torsin-1A (Homo sapiens) (UniProt O14656). Put plainly: TOR1A wild-type binding on microarray – cell lysate, small-molecule microarray, lysate, 635/667 nm, primary screen (AID 1149). As to conditions: COS7 hTOR1A-WT lysate, 635 nm fluorescence, higher = more signal.
Sequence of Torsin-1A (Homo sapiens) (O14656 whole entry, looked up): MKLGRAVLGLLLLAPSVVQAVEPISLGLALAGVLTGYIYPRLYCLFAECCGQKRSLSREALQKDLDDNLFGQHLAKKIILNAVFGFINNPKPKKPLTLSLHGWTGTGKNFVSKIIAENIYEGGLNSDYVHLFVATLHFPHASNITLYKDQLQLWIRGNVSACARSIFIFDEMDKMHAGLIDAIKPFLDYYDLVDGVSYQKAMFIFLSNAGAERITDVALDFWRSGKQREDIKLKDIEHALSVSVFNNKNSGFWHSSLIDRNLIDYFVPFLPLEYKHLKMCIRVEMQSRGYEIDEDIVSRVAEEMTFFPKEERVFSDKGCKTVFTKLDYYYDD
The target is the same in assay [8]. Put plainly: torsin A mutant lysate binding on microarrays – cell lysate, small-molecule microarray, COS7 lysate, 635/667 nm fluorescence, primary screen (AID 1150).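 Also: score pools 667 nm emission and signal to noise measuring lysate protein binding.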 To be noted: COS7 hTOR1A mutant lysate, 635 nm fluorescence, higher = more signal.
Assay [9] relates to Sonic hedgehog protein (Shh). Put plainly: Sonic hedgehog microarray binding compounds – biochemical, small-molecule microarray, 635/667 nm fluorescence, primary screen (AID 1151).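 Also: Shh protein binding to compounds spotted on small-molecule microarray slides; score combines spot fluorescence intensity with signal-to-noise across triplicate slides.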 To be noted: 635 nm fluorescence, higher = more signal.
Assay [10] in a line: optical density shifts of acrAB sulA E. coli – strain DRC41, OD650, 48 h, E. coli filamentation inducer project, primary screen (AID 1152).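 Also: E. coli MC1000 strain DRC41 lacking acrAB efflux pump and sulA.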 To be noted: higher = more signal, called active from +8 up or from −8 down.
Assay [11] in a line: probe aLefty1 binding on compound microarray – biochemical, small-molecule microarray, 635/667 nm fluorescence, primary screen (AID 1153).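 Also: score merges spot fluorescence with signal-to-noise ratio from the scanned slide images.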 To be noted: higher = more signal.
The nature of assay [12]: plasmodial surface anion channel blockers, osmotic lysis – cell-based, P. falciparum Indochina, OD700, 1 h, primary screen (AID 1154). As to conditions: P. falciparum Indochina infected RBC osmotic lysis, higher = more signal, called active from +8 up or from −8 down.
Assay [13] can be described thus: plasmodial surface anion channel blockers, osmotic lysis – cell-based, P. falciparum Indochina, OD700, 2 h, primary screen (AID 1155).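 Also: lysis reports solute entry through the parasite surface anion channel PSAC.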 As to conditions: P. falciparum Indochina infected erythrocytes, higher = more signal, called active from +8 up or from −8 down.
A short description of assay [14]: changes in parasitized red cell lysis, either direction – P. falciparum Indochina, OD700, 3 h, PSAC antagonist project, primary screen (AID 1156). To be noted: P. falciparum-infected erythrocytes, osmotic lysis, higher = more signal, called active from +8 up or from −8 down.
Assay [15] can be described thus: plasmodial surface anion channel blockers, osmotic lysis – cell-based, P. falciparum Indochina, OD700, 18 h, primary screen (AID 1157). To be noted: P. falciparum Indochina infected erythrocytes, osmotic lysis OD700, 18 h; higher = more signal, called active from +8 up or from −8 down.
Assay [16] is described as follows: S6 kinase pathway phospho-S6 level changes – cell-based, A549, cytoblot, luminescence, serum-stimulated, primary screen (AID 1158).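 Also: serum-stimulated A549 lung adenocarcinoma cells; signal is phosphorylated S6 detected by cytoblot immunostaining with HRP secondary.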 To be noted: 5 h, higher = more signal.
In assay [17] the target is NADPH oxidase 2 (Homo sapiens) (UniProt P04839). Put plainly: compounds shifting NOX2 Amplex Red fluorescence – cell-based, HEK293-NOX2, PMA-stimulated, NOX inhibitor project, primary screen (AID 1159). Also: test concentration not given here. As to conditions: 45 min, higher = more signal, called active from +8 up or from −8 down.
Sequence of NADPH oxidase 2 (Homo sapiens) (P04839 whole entry, looked up): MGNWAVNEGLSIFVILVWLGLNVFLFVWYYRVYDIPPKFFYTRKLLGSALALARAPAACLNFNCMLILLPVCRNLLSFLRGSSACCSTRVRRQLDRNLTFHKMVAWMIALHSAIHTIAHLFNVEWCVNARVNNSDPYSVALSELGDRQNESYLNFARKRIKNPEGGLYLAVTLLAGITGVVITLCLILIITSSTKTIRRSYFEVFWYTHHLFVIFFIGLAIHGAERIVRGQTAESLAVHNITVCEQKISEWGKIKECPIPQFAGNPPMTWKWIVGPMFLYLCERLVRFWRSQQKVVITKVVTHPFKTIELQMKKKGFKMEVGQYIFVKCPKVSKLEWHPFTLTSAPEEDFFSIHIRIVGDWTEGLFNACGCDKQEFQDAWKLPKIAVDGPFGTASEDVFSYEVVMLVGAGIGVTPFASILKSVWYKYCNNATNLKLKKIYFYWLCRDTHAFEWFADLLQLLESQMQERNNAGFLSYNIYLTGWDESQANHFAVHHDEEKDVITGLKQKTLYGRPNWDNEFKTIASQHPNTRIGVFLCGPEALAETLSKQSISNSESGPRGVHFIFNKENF
Assay [18] deals with NADPH oxidase 4 (Homo sapiens) (UniProt Q9NPH5). Put plainly: compounds shifting NOX4 Amplex Red fluorescence – cell-based, HEK293-NOX4, tetracycline-induced, NOX inhibitor project, primary screen (AID 1160). To be noted: HEK293-NOX4, Amplex Red H2O2 fluorescence, 45 min; higher = more signal, called active from +8 up or from −8 down.
Sequence of NADPH oxidase 4 (Homo sapiens) (Q9NPH5 whole entry, looked up): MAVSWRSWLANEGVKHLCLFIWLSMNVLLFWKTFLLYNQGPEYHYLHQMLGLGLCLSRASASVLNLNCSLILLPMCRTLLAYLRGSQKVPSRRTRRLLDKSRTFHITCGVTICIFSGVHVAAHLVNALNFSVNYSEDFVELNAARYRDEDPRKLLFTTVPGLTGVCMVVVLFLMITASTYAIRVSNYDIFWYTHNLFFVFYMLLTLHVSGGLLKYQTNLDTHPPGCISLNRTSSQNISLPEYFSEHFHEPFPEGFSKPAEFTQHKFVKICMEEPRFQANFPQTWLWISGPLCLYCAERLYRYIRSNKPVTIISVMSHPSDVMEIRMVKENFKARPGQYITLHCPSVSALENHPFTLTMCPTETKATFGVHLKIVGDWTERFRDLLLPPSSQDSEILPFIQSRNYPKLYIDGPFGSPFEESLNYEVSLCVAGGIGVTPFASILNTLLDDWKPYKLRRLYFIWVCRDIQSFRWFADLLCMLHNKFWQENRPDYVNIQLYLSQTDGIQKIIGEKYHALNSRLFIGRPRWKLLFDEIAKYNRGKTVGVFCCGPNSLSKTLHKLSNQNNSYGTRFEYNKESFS
The target in assay [19] is NADPH oxidase 5 (Homo sapiens) (UniProt Q96PH1). Put plainly: compounds shifting NOX5 Amplex Red fluorescence – cell-based, HEK293-NOX5, NOX inhibitor project, primary screen (AID 1161). As to conditions: HEK293-NOX5, ionomycin, 45 min, higher = more signal.
Sequence of NADPH oxidase 5 (Homo sapiens) (Q96PH1 whole entry, looked up): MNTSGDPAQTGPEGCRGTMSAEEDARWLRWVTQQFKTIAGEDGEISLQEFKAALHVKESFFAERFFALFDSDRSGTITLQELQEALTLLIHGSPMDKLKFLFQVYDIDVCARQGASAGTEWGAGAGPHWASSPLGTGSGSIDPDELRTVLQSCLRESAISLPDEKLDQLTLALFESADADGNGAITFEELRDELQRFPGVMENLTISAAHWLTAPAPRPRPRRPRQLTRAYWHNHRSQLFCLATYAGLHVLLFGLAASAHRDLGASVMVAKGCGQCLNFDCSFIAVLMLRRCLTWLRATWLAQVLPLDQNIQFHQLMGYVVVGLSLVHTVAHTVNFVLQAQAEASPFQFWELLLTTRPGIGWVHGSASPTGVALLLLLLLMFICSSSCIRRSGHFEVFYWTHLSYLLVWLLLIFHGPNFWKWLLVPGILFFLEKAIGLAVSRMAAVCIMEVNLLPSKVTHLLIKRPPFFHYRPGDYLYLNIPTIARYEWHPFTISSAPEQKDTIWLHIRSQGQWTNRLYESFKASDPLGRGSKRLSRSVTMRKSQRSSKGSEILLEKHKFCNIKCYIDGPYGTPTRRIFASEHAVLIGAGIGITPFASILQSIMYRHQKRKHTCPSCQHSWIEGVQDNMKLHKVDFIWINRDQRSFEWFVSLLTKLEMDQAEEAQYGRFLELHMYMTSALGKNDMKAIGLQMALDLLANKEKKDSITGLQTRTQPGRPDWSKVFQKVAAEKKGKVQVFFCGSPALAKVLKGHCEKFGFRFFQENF
A short description of assay [20]: compound effects on lung adenocarcinoma cell viability – A549, calcein-AM fluorescence, 48 h, basal, profiling panel (AID 1162). Also: test concentration not given here. To be noted: higher = more signal.

Activity calls are given as the source filed them.

Sequence of Streptavidin (Streptomyces avidinii) (P22629 whole entry, looked up): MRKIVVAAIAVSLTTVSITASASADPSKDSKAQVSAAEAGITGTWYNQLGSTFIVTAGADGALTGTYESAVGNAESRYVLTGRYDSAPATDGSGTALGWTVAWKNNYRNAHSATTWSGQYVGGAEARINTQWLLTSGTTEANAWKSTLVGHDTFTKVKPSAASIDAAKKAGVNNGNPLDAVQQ

Consider `COCCCNC(=O)[C@@]1(Cc2ccccc2)N=C(c2ccc(OCCCO)cc2)O[C@H]1c1ccccc1N=[N+]=[N-]`, for which the composite z-score in assay [1] was 0.834; in [5], 0.356; in [6] it was 0.49; with Torsin-1A (Homo sapiens) [7] it was 0.544; with Torsin-1A (Homo sapiens) [8], 0.449; in [9], 0.475. Further, the composite z-score in assay [11] turned out to be 0.826. Also, the z-score in assay [2] was -4.48 (inactive); in assay [3] it was 1.74 (inactive); in assay [4] it was -1.74 (inactive); in [10] it was 1.78 (inactive); in assay [12] it was 29.6 (active); in assay [13] it was 27.1 (active). The z-score in assay [14] was 3.66 (inactive); in assay [15], 1.92 (inactive); in [16], 0.98; in assay [17], -0.14 (inactive); in [18] it was 0.523 (inactive); in [19], -1.57. The z-score in assay [20] is -0.622.

On to `C=CC[C@]1(C(=O)N2CCCCC2)COC(c2ccc(OCCCO)cc2)=N1`, for which the composite z-score in [1] is 0.0945; in assay [5] it was -0.712; in assay [6] it was -0.128; with Torsin-1A (Homo sapiens) [7], -0.273; in the assay with Torsin-1A (Homo sapiens) [8], -0.204; in assay [9], 0.0166. In addition, the composite z-score in assay [11] amounted to 0.0391. The z-score in [2] is -4.06 (inactive); in assay [3] it was 1.08 (inactive); in assay [4], -1.78 (inactive); in assay [10], 0.924 (inactive); in assay [12] it was 24.9 (active); in assay [13], 12 (active). Also, the z-score in assay [14] is 4.37 (inactive); in assay [15] it was 0.866 (inactive); in assay [16], 0.826; in [17], -3.2 (inactive); in [18], -0.256 (inactive); in assay [19], -3.57. Further, the z-score in [20] was -1.48.

For `COc1ccc([Si](C)(C)[C@H]2[C@H](CC(=O)N3Cc4ccccc4C[C@H]3CO)O[C@@]3(C(=O)N(Cc4cccc(N5C(=O)COc6ccccc65)c4)c4ccccc43)[C@@H]2C)cc1`, the composite z-score is 0.283 in assay [1]; 0.22 in [5]; -0.0986 in assay [6]; 0.562 with Torsin-1A (Homo sapiens) [7]; 0.212 with Torsin-1A (Homo sapiens) [8]; 2 in assay [9]. The composite z-score in [11] was -0.0035. Besides, the z-score is -3.87 (inactive) in [2]; 3.47 (inactive) in assay [3]; -1.86 (inactive) in assay [4]; 0.578 (inactive) in [10]; 3.46 (inactive) in assay [12]; 1.76 (inactive) in assay [13]. The z-score in [14] is 1.69 (inactive); in assay [15], 1.04 (inactive); in [16], 0.0515; in assay [17], -1.37 (inactive); in assay [18], -0.307 (inactive); in [19], -2.34. Moreover, in assay [20], the z-score was 0.486.

In the case of `COc1ccc(C#Cc2ccc3c(c2)[C@]2(C(=O)N3)[C@H](c3ccc(O)cc3)N3[C@H](c4ccccc4)[C@H](c4ccccc4)OC(=O)[C@H]3[C@@H]2C(=O)N2CCN(c3ncccn3)CC2)cc1`, the composite z-score in assay [1] stood at 0.167; in assay [5] it was 1.13; in [6], 0.18; with Torsin-1A (Homo sapiens) [7], 0.246; with Torsin-1A (Homo sapiens) [8], 0.923; in [9] it was 0.262. For the same compound, the composite z-score in [11] stood at 0.312. Besides, the z-score in [2] was -1.76 (inactive); in [3], 0.478 (inactive); in assay [4], 0.708 (inactive); in [10], 1.77 (inactive); in [12], 1.28 (inactive); in assay [13] it was 0.22 (inactive). The z-score in assay [14] was 1.19 (inactive); in assay [15], 0.564 (inactive); in assay [16], 0.26; in assay [17] it was 0.393 (inactive); in [18], 0.0458 (inactive); in assay [19] it was 1.21. The z-score in assay [20] was 0.214.

With `C=CCC1(CC=C)C[C@H]2CO[C@H](c3ccc(OC)cc3)N2C1=O`, the composite z-score in [1] was -0.125; in assay [5], -0.147; in [6] it was -0.105; with Torsin-1A (Homo sapiens) [7] it was 0.483; in the assay with Torsin-1A (Homo sapiens) [8] it was 0.862; in assay [9], 0.707. The same compound came in with a composite z-score in assay [11] of -0.0654. The z-score is -0.15 (inactive) in assay [2]; 1.73 (inactive) in assay [3]; -0.473 (inactive) in assay [4]; 2.03 (inactive) in assay [10]; -0.214 (inactive) in assay [12]; 0.573 (inactive) in assay [13]. Further, the z-score in assay [14] was -0.123 (inactive); in [15] it was 0.503 (inactive); in assay [16] it was 0.0446; in assay [17], 0.992 (inactive); in [18] it was 0.181 (inactive); in [19], -0.0682. In addition, the z-score in [20] was 1.12.

The values are drawn from PubChem BioAssay.
